High-throughput results deposited in PubChem by several laboratories.
ROMK primary – modulators of human ROMK potassium channel | Tet-inducible ROMK, thallium flux fluorescence; actives lie on both sides | B-score at 10 µM | P48048 | AID 1918 | actives 2% (n = 130,000);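 active = signal ratio slope over the read window, or its plate-corrected B-score, at least 3 SD from the plate mean, either direction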;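 also: B-score of the F/F0 ratio slope over 7 to 12 s after thallium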
Cl transport mod – modulates chloride dependent transport by human KCC2. B-score of Tl+ flux slope (higher = more flux/activation; lower = inhibition) at 10 µM. Q9H2X9. actives 2.2% (n = 190,000). AID 1456. KCC2 cells, thallium flux FluoZin-2 fluorescence;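 active = thallium flux slope and its plate-corrected score both differing from the plate sample mean at a set confidence after two filtering rounds, in either direction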;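 also: slope of fluorescence scaled to starting intensity during 10 to 20 s after thallium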
L major viab – Leishmania major promastigote growth inhibition; Leishmania major promastigotes, resazurin fluorescence viability; inhibition, % at 10 µM; actives 9% (n = 200,000); AID 1063; in the data active = inhibition above about 50%;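 also: promastigotes grown with compound for 44 hours at 28 °C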
Insulin prom inh – TRM-6 insulin promoter activity inhibition; TRM-6 cells (human fetal islet line), insulin promoter-eGFP reporter, imaging; reporter expression induced with tamoxifen; AID 1273; actives 0.9% (n = 130,000); inhibition, % at 2 µM;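 active = inhibition above the mean plus 3 SD, with well images judged a real hit on visual review, cut at about 60% in these data, passing the limit was not always enough; inconclusive = inhibition over the cutoff but images rejected on review; inactive = inhibition not above the cutoff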
WT yeast gro inh – growth inhibition of WT yeast, mitochondrial fusion screen; mitochondrial fusion phenotypic screen, WT strain; inhibition, % at 10 µM; actives 2.1% (n = 190,000); in the data active = inhibition above about 58%; tested in S. cerevisiae
Ins promoter up – MIN6 insulin promoter up-regulation | AID 1625 | z-score at 5 µM | actives 0.3% (n = 190,000) | MIN6 insulin promoter-GFP reporter, high-content imaging; hits give high values;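 active = z-score above 3 at 5 µM with at least 500 cells counted in the well; inconclusive = wells under 500 cells, flagged as cytotoxic or low count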
ROMK hit retest – confirmation of human ROMK potassium channel modulators | shares compounds with ROMK primary | ROMK thallium flux, fluorescence ratio; hits give low values | normalized thallium flux (F/F0 slope) at 10 µM | actives 54% (n = 3,000) | AID 1917;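 active = Flux at 10 µM at least 3 SD below or above vehicle control mean in one or both replicates; inconclusive = no clear call, values can overlap the other calls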
Numbers stand for hits; . = inactive; ? = inconclusive; / = no result shown. Compounds with a hit are over-represented: about 12% of the library has one in this group of screens.

SMILES	ROMK primary	Cl transport mod	L major viab	Insulin prom inh	WT yeast gro inh	Ins promoter up	ROMK hit retest
COc1ccc(C(=O)NCCSC2CCCCC2)cc1	-2.21	.	.	.	.	.	?
COc1ccc(CCN2C(=O)N(c3ccc(OC)cc3)C(=O)C2CC(=O)Nc2ccccc2)cc1 (stereo not given)	.	.	.	/	.	.	/
Cc1cc2c3c(c1)C(C)CC(C)(C)N3C(=O)C2=O (stereo not given)	3.1	.	.	.	.	.	?
O=C(NNC1=Nc2cccc3cccc1c23)c1ccc(Br)cc1	-3.4	.	82	.	.	/	.
COc1cccc2sc(Nc3nnc(-c4ccc(F)cc4)o3)nc12	/	/	96	/	.	/	0.17
COc1cccc(OC)c1C(=O)OCC(=O)NC(=O)NCc1ccccc1	.	.	.	.	.	.	/
O=C(c1cccc(N2C(=O)C3C4C=CC(C4)C3C2=O)c1)N1CCN(c2ccccc2)CC1 (stereo not given)	.	.	.	.	.	.	/
C=CC#CC1(O)CC(C)[N+](C)(C)CC1C (stereo not given)	.	.	.	.	.	.	.
O=C(NC(c1ccccc1)c1ccccc1)C1CCCN(S(=O)(=O)c2cnc[nH]2)C1 (stereo not given)	/	/	.	/	.	.	/
COc1ccccc1-c1cc(-c2cc(Cl)ccc2O)n[nH]1	.	/	.	/	.	.	?
CC(Sc1ccc(Cl)cc1)C(=O)Nc1ccc2c(c1)OCO2 (stereo not given)	.	.	.	.	.	.	/
O=C1NC(=S)N(C(=O)c2ccc(F)cc2)/C1=C/c1cccnc1	.	.	/	/	/	.	/
COc1cc2ccccc2cc1C(=O)NCC(c1cccs1)N(C)C (stereo not given)	.	.	.	/	.	.	/
Cc1cc(C)nc(N2N=C(C(F)(F)F)CC2=O)n1	/	.	/	/	/	.	/
COc1ccc(OC)c(CN2CCN(Cc3cccc4ccccc34)CC2)c1	-3.89	.	65.0	/	.	.	0.0499
O=C(Nc1ccon1)c1ccccc1F	.	.	.	.	.	.	/
COCC(=O)N1CCCC(CNS(=O)(=O)c2ccc(OC)cc2)C1 (stereo not given)	.	.	.	/	.	.	/
CCOc1ccc(-c2csc(Cn3c(CN4CCN(C)CC4)nc4ccccc4c3=O)n2)cc1	/	.	.	/	.	.	/
O=C(Nc1ccc2snnc2c1)N1CCOCC1	/	.	.	/	/	.	?
COc1ccc(CCNC(=O)COC(=O)c2ccc(N3CCCC3=O)cc2)cc1	1.4	.	.	.	.	.	.
Cc1ccc(/C(N)=N/OC(=O)CSc2ccccc2)cc1	.	.	.	.	.	.	/
O=C(O)C1CSC(c2ccco2)N1 (stereo not given)	.	.	.	/	.	.	/
CCN(CC)S(=O)(=O)c1cccc(C(=O)Nc2cc(C)cc(C)c2)c1	/	.	.	.	.	.	/
COc1cc(CNc2ccccc2Oc2cc(=O)n(C)c(=O)n2C)cc(OC)c1OC	/	.	.	.	.	.	/
Cc1cccc(N2CCN(C(=S)c3ccc([N+](=O)[O-])cc3)CC2)c1	.	.	.	.	.	.	/
SMILES	ROMK primary	Cl transport mod	L major viab	Insulin prom inh	WT yeast gro inh	Ins promoter up	ROMK hit retest
C#CCOCCOCCOCCNc1nc(N2CCN(C(=O)[C@H]([C@@H](C)CC)n3cc([C@@H](N)CC(C)C)nn3)CC2)nc(N2CCN(C(=O)[C@H](Cc3ccc(O)cc3)n3cc([C@@H](N)C(C)CC)nn3)CC2)n1 (stereo not given in full)	/	.	.	/	.	.	/
O=c1c2ccccc2nc2n1C(CSCc1ccc(Cl)cc1)CS2 (stereo not given)	/	.	59	.	.	.	0.066
CN(C)c1ccc(N=C/C=C2/N(C)c3ccccc3C2(C)C)cc1	/	.	90.3	/	.	.	0.0538
CN(C)/C=N/c1c(C#N)cnn1-c1ncnc2sc(-c3ccccc3)cc12	/	.	.	/	.	.	0.063
CCSc1nc2ccccc2c(=O)n1C1CCOC(C)(C)C1 (stereo not given)	.	.	.	.	.	.	/
C=CCNC(=O)/C(C#N)=C\c1cc(Cl)c(O)c(OCC)c1	/	.	.	/	.	.	/
CCOC(=O)CSc1nnc(CNc2ccc(Cl)cc2)n1Cc1ccccc1	-3.8	.	.	.	.	/	0.063
Nc1ccccc1SSc1ccccc1N	/	.	/	/	/	.	/
N#Cc1ccccc1NC(=S)Nc1ccc(F)cc1	.	.	.	/	.	.	/
Cc1sc2ncnc(NC3CCN(Cc4ccccc4)CC3)c2c1C	-3.72	.	.	.	.	.	?
Cc1cccc(C(=O)Nc2ccc(C(=O)/C=C/c3cccnc3)cc2)c1	-2.4	.	100	.	.	.	?
